In PubChem BioAssay (NCATS) one finds Z-AUC data, which are given here for four compounds.

The source made the active and inactive calls. Calls come from the whole dose curve.

One experiment in a line: qHTS drug screen for cell cycle checkpoint inhibitors in PARPi-resistant BRCA-mutant ovarian cancer cell lines. (AID 1963452). The settings on record: PEO1/OlaR viability, CellTiter-Glo luminescence, 96 h; stronger effect = lower value. The method, boiled down:
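PEO1, PEO4 and PEO1/OlaR ovarian cancer cells, 600 per well, exposed 96 h at 37C to a dilution series. Viability read by CellTiter-Glo luminescence, normalized to DMSO and empty wells; activity summarized as Z-AUC.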
Background: Quantitative high-throughput screening tests each substance at several concentrations.
With `COc1ccc(-c2oc3ncnc(N)c3c2-c2ccc(NC(=O)Nc3cc(C(F)(F)F)ccc3F)cc2)cc1`, the Z-AUC is 0.736 (inactive).

As to `CN1CCN(c2nc(C3=C(c4c[nH]c5ccccc45)C(=O)NC3=O)c3ccccc3n2)CC1`, the Z-AUC was 1.37 (inactive).

`Cc1c[nH]c(/C=C2\C(=O)Nc3ccccc32)c1CCC(=O)O`: the Z-AUC was 1.24 (inactive).

As to `COC1(c2sc3c(N4CCOCC4)nc(-c4cnc(N)nc4)nc3c2C)COC1`, the Z-AUC was -1.69 (inactive).

Still in this experiment, the particulars now being: PEO1/OlaR viability, CellTiter-Glo luminescence, 96 h; measured here: PEO1 parental Z-AUC; stronger effect = lower value.
Consider `COc1ccc(-c2oc3ncnc(N)c3c2-c2ccc(NC(=O)Nc3cc(C(F)(F)F)ccc3F)cc2)cc1`, for which the Z-AUC worked out at 0.865.

For `CN1CCN(c2nc(C3=C(c4c[nH]c5ccccc45)C(=O)NC3=O)c3ccccc3n2)CC1`, the Z-AUC came to 0.875.

For the compound `Cc1c[nH]c(/C=C2\C(=O)Nc3ccccc32)c1CCC(=O)O`, the Z-AUC worked out at 1.05.

On to `COC1(c2sc3c(N4CCOCC4)nc(-c4cnc(N)nc4)nc3c2C)COC1`, for which the Z-AUC was -1.58.
